# Laboratory results reported in PubChem BioAssay AID1852 (Sanford-Burnham Center for Chemical Genomics, 2009).
# The whole screen tested about 2,500 compounds, of which about 1,100 (44%) were called active. So high a share suggests a set chosen from earlier hits. The list shows a part of the results. Values without a mark were called inactive.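 How the source made its calls: active means inhibition above 50% at 4 µM in the single-point screen; inactive means inhibition of 50% or less.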
# Assay: blockers of TNF-a NF-kB luciferase induction – cell-based, HEK293T NF-kB-Luc, luminescence, selectivity assay for NOD1/NOD2 signaling inhibitor project, primary screen (AID 1852)
# Conditions: TNF-a induced, 14 h, at 4 µM, stronger effect = higher value
row,SMILES,inhibition
1,COc1cccc(CNc2ncnc3cc(Cl)ccc23)c1,49.2%
2,CCN(CC)c1ccc(S(=O)(=O)N2CCOCC2)cc1NC(=O)CN1CCc2ccccc2C1,21.6%
3,CC(/C=C1\SC(=S)N(c2ccc(C(=O)O)cc2)C1=O)=C\c1ccccc1,3.6%
4,Cc1cccc(Cc2cnc(N3C(=N)SC(C)C3=O)s2)c1 (configuration not stated),100% (active)
5,CC1=NOC(=O)/C1=C\c1ccc(-c2cc(Cl)ccc2Cl)o1,-2.6%
6,O=C(CCl)N(Cc1ccccc1)c1ccccc1,89.7% (active)
7,O=C(NCc1cccnc1)/C(=C/c1ccc(-c2cccc(Cl)c2)o1)S(=O)(=O)c1ccccc1,99.5% (active)
8,CCN(Cc1ccccc1)S(=O)(=O)c1ccc(C(=O)Nc2nnc(C3CC3)o2)cc1,92.7% (active)
9,Cc1csc2ncnc(N3CCN(C(=O)Nc4ccc(OC(F)(F)F)cc4)CC3)c12,102% (active)
10,COC(=O)N1C(=O)[C@](CC(C)C)(c2ccccc2)N1C(=O)OC,45.2%
11,COc1ccc(S(=O)(=O)N2CCCC(C(=O)NCc3ccncc3)C2)cc1Cl (configuration not stated),8.9%
12,CCCNC(=O)COC(=O)c1ccccc1C(=O)c1ccc(Cl)c([N+](=O)[O-])c1,65.9% (active)
13,NC(=O)c1cc2ccncc2c2ccccc12,90.8% (active)
14,COc1ccc(-n2c(C)c([N+](=O)[O-])c3ccc(O)c(CN4CCCCC4)c32)cc1,28.8%
15,c1ccc(CC2CCN(c3ncnc4sccc34)CC2)cc1,42.7%
16,CCN(CC)S(=O)(=O)c1ccc2[nH]cc(C(=O)NCCC3=CCCCC3)c(=O)c2c1,38.4%
17,Cc1ccc(NC(=O)/C=C/c2ccc([N+](=O)[O-])s2)c(C)c1,100% (active)
18,c1ccc(N2CCN(c3ncnc4sc5c(c34)CCC5)CC2)cc1,57.1% (active)
19,C/C(=N\NC(=O)c1cc2ccccc2cc1O)c1ccccn1,-5.1%
20,Cc1csc2ncnc(N3CCN(C(=S)Nc4ccc(F)cc4F)CC3)c12,66.9% (active)
21,CC(=O)n1cc(N(C(=O)CCl)c2ccc(C)cc2)c2ccccc21,53.1% (active)
22,O=C(NCCc1ccccc1F)c1ccc2c(c1)OCCO2,80.8% (active)
23,CC(=O)n1c(Cl)c(NC(=O)CCl)c2ccccc21,82.1% (active)

row,SMILES,inhibition
1,COc1ccc(-n2cnc3ccccc32)cc1,53.9% (active)
2,Cc1ccc(Oc2c(C(N)=O)cc([N+](=O)[O-])cc2[N+](=O)[O-])cc1,-11.8%
3,Cc1c(Cl)cccc1NC(=S)NNc1ncc(C(F)(F)F)cc1Cl,28.7%
4,CN(/N=C/c1cc(Cl)cc(Cl)c1O)C(=S)NC(C)(C)C,82.6% (active)
5,c1ccc(CN2CCN(c3ncnc4c3[nH]c3ccccc34)CC2)cc1,73.4% (active)
6,CN(C)c1ccnc2sc3c(=O)n(Cc4ccccc4)cnc3c12,69.1% (active)
7,CN(C)Cc1c(C(=O)N/N=C/c2cccc(OCc3c(F)cccc3Cl)c2)nnn1-c1nonc1N,74% (active)
8,CC(C)C[C@H](NC(=O)c1nc[nH]c1C(=O)N(C)Cc1ccccc1)C(=O)OC(C)(C)C,26.1%
9,Cc1ccc(-n2c(C)c([N+](=O)[O-])c3ccc(O)c(CN(C)C)c32)cc1,66.1% (active)
10,COc1cc(/C=C/c2ccc3cccc(O)c3n2)cc(Cl)c1OC,-19.5%
11,CN(c1ccccc1)S(=O)(=O)c1cccc(NC(=O)c2cc(=O)c3ccccc3o2)c1,63.9% (active)
12,Cc1cccc(NC(=S)N/N=C/c2ccc([N+](=O)[O-])s2)c1,106% (active)
13,O=C(Nc1nc2c(Cl)cccc2s1)c1ccc([N+](=O)[O-])o1,6.3%
14,COc1ccc(-n2c(C)cc(C(=O)CSc3nnc(-c4cccs4)o3)c2C)cc1,71.7% (active)
15,Cc1onc(-c2ccccc2Cl)c1C(=O)Nc1nnc(-c2ccc(Br)cc2)s1,-22.4%
16,CCCN(CC(=O)Nc1ccccc1C)C(=O)CCl,93.3% (active)
17,CC(C)Cn1c(N2CCN(C(=O)/C=C/c3ccccc3)CC2)nc2ccccc21,0.5%
18,Cn1c(Sc2ccc(Br)cc2)c(C=O)c2ccccc21,48.7%
19,Cc1cccc(C2=NC(C(F)(F)F)(C(F)(F)F)c3c(n(-c4ccc(F)cc4)c(=O)[nH]c3=O)N2)c1,-13.7%
20,COc1ccccc1NS(=O)(=O)c1cccc(NC(=O)Nc2ccc(Cl)cc2)c1,46.4%
21,COc1ccc(CCNc2oc(COc3ccccc3Cl)nc2C#N)cc1OC,11.6%
22,O=C(Nc1cccc(NC(=O)c2sc3ccccc3c2Cl)c1)c1ccco1,-117%
23,COc1ccc(C2CC(c3cccs3)=NN2C(=O)CCl)cc1OC (configuration not stated),47.4%

row,SMILES,inhibition
1,COc1ccc(C(C(=O)NC2CCCCC2)N(C(=O)CCl)c2ccccc2Cl)cc1 (configuration not stated),6.2%
2,C=CCn1c(C)cc(C(=O)COc2ccc(C)nc2[N+](=O)[O-])c1C,30%
3,COC(=O)c1ccccc1NC1=C/C(=N\S(=O)(=O)c2cccs2)c2ccccc2C1=O,99.7% (active)
4,CCOC(=O)C1(CCc2ccccc2)CCN(C(=O)CN2C(=O)CSC2=O)CC1,-1.6%
5,O=C(CCl)N(c1ccccc1)c1ccccc1,63.7% (active)
6,CCC(C)c1ccc(C(C)NC(=S)NC2CCCCC2)cc1 (configuration not stated),21.1%
7,Cc1csc2ncnc(N3CCN(S(=O)(=O)c4cccc(C(F)(F)F)c4)CC3)c12,44.4%
8,CCOC(=O)c1cccc2c1-c1ccccc1/C2=N/O,48.8%
9,O=C(N/N=C/c1ccc([N+](=O)[O-])o1)c1ccccc1-n1cccc1,45.7%
10,C/C(=N\NC(=O)c1cc(Br)ccc1O)c1ccccn1,25.1%
11,COc1cccc(OCCn2cc(C(C)=O)c3ccccc32)c1,26.8%
12,COCCN(CCOC)S(=O)(=O)c1ccc(C(=O)Nc2nc(C)c(C(C)=O)s2)cc1,-3.7%
13,CC(=O)c1c(C)[nH]c(C(=O)COC(=O)c2cccc(S(=O)(=O)N(C)c3ccccc3)c2)c1C,84.9% (active)
14,O=C(Nc1nnc(S(=O)(=O)N2CCCCCC2)s1)c1ccc(Cl)cc1,-43%
15,O=C(Cc1cc(C(=O)O)c2ccccc2n1)Nc1ccccc1,-8.7%
16,O=S(=O)(Nc1nc(-c2sccc2Cl)cs1)c1cc(Cl)ccc1Cl,34.1%
17,CC(C)c1nc(SCC(=O)Nc2nc3c(s2)CCCC3)c2ccccc2n1,-69.4%
18,CCN(CC)CCNC(=O)c1ccc(NC(=O)C2CCN(c3ncnc4sc(C)c(C)c34)CC2)cc1,43.8%
19,CCCCN(CC)c1nc(-c2ccncc2)nc2ccccc12,34.7%
20,C/C(=N\NC(=O)c1ccc(Cl)cc1)c1ccccn1,103% (active)
21,Cc1ccc(NC(=O)c2ccccc2NS(=O)(=O)c2ccc(Cl)s2)cc1S(=O)(=O)N1CCOCC1,84.3% (active)
22,COc1ccc(-c2[nH]ncc2-c2ccc3c(c2)OCCO3)c(O)c1,102% (active)
23,Cc1ccc2oc(/N=C(\N)NC(=O)C(C)(C)C)nc2c1,40.4%

row,SMILES,inhibition
1,Cc1c(C)c2ccc(OCC(=O)Nc3ccc(N4CCC(C)CC4)cc3)cc2oc1=O,94.7% (active)
2,CCOc1ccc2nc(SCc3ccc(CC(=O)O)cc3)c(C#N)cc2c1,64.6% (active)
3,C/C(=N\NC(=O)c1ccc2c(c1)OCCO2)c1ccccc1,14%
4,Cc1ccc(OCC(=O)c2cc(C)n(Cc3cccs3)c2C)c([N+](=O)[O-])n1,68.2% (active)
5,C/C(=N\NC(=O)c1nnn(-c2nonc2N)c1CN1CCCCC1)c1ccccc1O,64.6% (active)
6,N#CC(c1ccccc1)c1ccc2c(C(F)(F)F)cc(C(F)(F)F)nc2n1 (configuration not stated),20.4%
7,COC(=O)c1ccc(Nc2c([N+](=O)[O-])c(=O)oc3ccccc23)cc1,99.5% (active)
8,CCS(=O)(=O)c1ncc(Cl)c(C(=O)Nc2ccc(S(=O)(=O)N(C)c3ccccc3)cc2)n1,88.3% (active)
9,CC(=O)Nc1ccc(SCC(=O)c2cc(C)n(Cc3cccs3)c2C)cc1,-119%
10,COc1ccc(-c2c[n+]3c(n2-c2ccc(C)cc2)CCCCC3)cc1,50.3% (active)
11,CCOc1ccc(-c2nc(CSCC(=O)N3CCN(c4cccc(OC)c4)CC3)c(C)o2)cc1,49.3%
12,CC1CCCN(c2ncnc3c2cnn3-c2ccc(Cl)cc2)C1 (configuration not stated),45.4%
13,Cn1cccc1Cc1nnc(SCC(=O)Nc2cccc(F)c2)n1-c1ccc(F)cc1,-4.7%
14,CC(=O)Nc1ccc2nc(NC(=O)c3ccc([N+](=O)[O-])o3)sc2c1,18.3%
15,COc1ccc(C)cc1NC(=O)c1ccccc1NS(=O)(=O)c1ccc(Cl)s1,87.9% (active)
16,C/C(=N\NC(=O)C(c1ccccc1)c1ccccc1)c1ccccn1,103% (active)
17,CCOc1ccccc1-n1c(SCC(=O)Nc2ccccc2C(=O)O)nc2ccccc2c1=O,-2.7%
18,Cc1conc1NC(c1cccs1)c1ccc2cccnc2c1O (configuration not stated),14.1%
19,Cc1ccc(-c2c3c(nc4sc(C(N)=O)c(N)c24)CCC3)cc1,82.9% (active)
20,COc1cc(/C=C2/C(=O)NN(c3ccc(Cl)cc3)C2=O)cc(OC)c1O,9.3%
21,O=C(Nc1nnc(-c2ccc3c(c2)CCCC3)o1)c1ccccc1,106% (active)
22,Cc1cc(=O)n(C)c(=O)n1CCCCOc1ccc([N+](=O)[O-])cc1,24.7%
23,COc1cc(/C=C/[N+](=O)[O-])ccc1OCc1cccc(C(=O)O)c1,46%
